Source: PubChem BioAssay (NCATS)
Results filed as inconclusive are left out. Unmarked numbers belong to inactive results. Active and inactive are the calls of the source. The call rests on the fitted dose curve; in most records, active means well fitted activation curve with a large enough effect; inconclusive means small, poorly fitted or top-dose-only effect; inactive means flat fitted curve, though single readings scatter.

Test: Primary redox qHTS assay for identification of artifact compounds. (AID 1845223);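 on redox activity (% of DA3003): 0% = DMSO and 100% = reference compound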
Conditions: Amplex Red/HRP redox cycling with DTT, fluorescence; series mostly up to 53.8 µM; redox activity (% of DA3003): at the top concentration
Summary of the method: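 Amplex Red (25 uM) and HRP (250 mU/mL) in HBSS, with compounds for 15 min, then 250 uM DTT for 30 min, room temperature, dark. Fluorescence 525/598 nm read; normalized to DMSO and 10 uM DA3003; Hill fit.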
Potency means the concentration at half of the fitted maximal effect.

SMILES	redox activity (% of DA3003)	Potency
O=C(Nc1ccccc1C(=O)NC1CCCCNC1=O)c1cc2ccccc2s1 (stereo not given)	6.1%	–
COc1cc2ncc(-c3ccccc3)nc2cc1OC	7.03%	–
CCOC(=O)C1(CCOc2ccccc2)CCN(Cc2ccc(O)c(Cl)c2)CC1	5.72%	–
CC[C@H](C(=O)Nc1ccccc1N1CCCC1)c1ccccc1	-0.281%	–
C=CC(C)(C)c1[nH]c2ccccc2c1C[C@@H]1NC(=O)[C@H](C)NC1=O	17.4%	–
CNc1nc(NCc2ccc(NS(C)(=O)=O)cc2Cl)cc(-c2ccccn2)n1	-5.47%	–
O=S(=O)(NCc1ccccn1)c1ccc(Br)c2ccccc12	-0.394%	–
CN1c2c(nc(N)[nH]c2=O)NC[C@@H]1CNc1ccc(C(=O)N[C@@H](CCC(=O)O)C(=O)O)cc1	0.134%	–
C=C1C(=O)O[C@H]2C[C@@H](C)[C@@H]3CCC(=O)[C@@]3(C)C[C@H]12	-0.864%	–
CN[C@@H]1[C@H](O[C@H]2[C@H](O[C@@H]3[C@@H](O)[C@H](O)[C@@H](N=C(N)N)[C@H](O)[C@H]3N=C(N)N)O[C@@H](C)[C@]2(O)CO)O[C@@H](CO)[C@H](O)[C@H]1O	-0.315%	–
CC(C)(C)[C@H](NC(=O)c1ccc(N)c(Cl)c1)C(=O)N1CCC[C@H]1C(=O)N[C@H](C#N)CC(=O)O	11.6%	–
Nc1nc2c(ncn2C2OC3COP(=O)(O)OC3C2O)c(=O)[nH]1 (stereo not given)	6.71%	–
CC(C)OC(=O)N1CCC(Oc2ncnc3c2cnn3-c2ccc(S(C)(=O)=O)cc2F)CC1	-5.54%	–
CC1(C)OC[C@H](NC(=O)Nc2ccc(Br)cc2Br)[C@H](c2ccccc2)O1	2.51%	–
CC(C)C[C@@H](C(=O)N[C@@H](Cc1ccc(OCc2ccccc2)cc1)C(=O)NC(C)(C)C)N(C)Cc1ccc(C(C)(C)C)cc1	-1.04%	–
C=C[C@](C)(O)CC[C@H]1C(C)=CC(=O)[C@H]2C(C)(C)CCC[C@]12C	12.9%	–
CCOc1cc(C(C)(C)C)ccc1C1=NC(C)(c2ccc(Cl)cc2)C(C)(c2ccc(Cl)cc2)N1C(=O)N1CCN(CCCS(C)(=O)=O)CC1 (stereo not given)	2.92%	–
CC(C)(O)C(=O)N1CCN(c2ccc(C(F)(F)F)c(C3=C(c4c[nH]c5ccccc45)C(=O)NC3=O)c2)CC1	17.1%	–
O=C(NCCN1CCN(c2cccc3c2OCCO3)CC1)c1ccc(F)cc1	1.06%	–
CN1CCN(C2=Nc3ccccc3Nc3ccc(OS(=O)(=O)C(F)(F)F)cc32)CC1	6.42%	–

SMILES	redox activity (% of DA3003)	Potency
O=C(O)CSc1cc(NS(=O)(=O)c2ccc(Br)cc2)c2ccccc2c1O	–	5.32 µM (active)
N#Cc1ccc(N2N=C3c4ccc(C(=O)O)cc4CC[C@@H]3[C@@H]2C2CCCC2)cc1Cl	9.32%	–
CCN1CCC[C@@H]1CNC(=O)c1ccc2c(c1)NC(=O)c1cccc(C)c1S2	-0.99%	–
COC1=CC(=O)C=C(C)C12Oc1c(Cl)c(OC)cc(OC)c1C2=O (stereo not given)	5.19%	–
C=C(C)C(=O)O[C@H]1[C@H]2C(=C)C(=O)O[C@@H]2/C=C(\CO)CC/C=C(/C=O)[C@@H]1O	3.42%	–
CC[C@@H]1C[C@]1(NC(=O)[C@@H]1C[C@@H]2CN1C(=O)[C@H](C(C)(C)C)NC(=O)OCC(C)(C)CCCCc1cccc3c1CN(C3)C(=O)O2)C(=O)NS(=O)(=O)C1CC1	14.3%	–
CC(C)(O)/C=C/C(=O)[C@](C)(O)[C@H]1[C@H](O)C[C@@]2(C)[C@@H]3CC=C4[C@@H](C[C@H](O[C@@H]5O[C@H](CO)[C@@H](O)[C@H](O)[C@H]5O)C(=O)C4(C)C)[C@]3(C)C(=O)C[C@]12C	19.5% [at 25.6 µM]	–
CC(C)n1c(=O)c(C(=O)NC2CC3CCC(C2)N3C[C@@H](O)CN(C)S(C)(=O)=O)cc2ccccc21 (stereo not given in full)	3.19%	–
Cc1cc(F)ccc1-c1nc(NCCN=C(N)NC#N)nc2c1ccc(=O)n2-c1c(F)cccc1F	2.53%	–
Oc1ccc(-c2cnc3ccc(NCc4ccco4)nn23)cc1	-8.31%	–
CC(C)(C)c1ccc(NC(=O)N2CCN(c3ncccc3Cl)CC2)cc1	-5.85%	–
C=C1C(=O)OC2C3=C(C)C(=O)CC3C(C)CC(O)C12 (stereo not given)	-0.865%	–
COC(CCc1ccc(O)cc1)CC(=O)CCc1ccc(O)cc1 (stereo not given)	-5.41%	–
CCCCCCCCC(=O)N[C@H](CN1CCCC1)[C@H](O)c1ccc2c(c1)OCCO2	-0.733%	–
O=C(Nc1cccc(C(F)(F)F)c1)Nc1ccc(Br)cc1-c1nn[nH]n1	-4.56%	–
CN(c1ccc(NC(=O)Nc2ccccc2)cc1)S(=O)(=O)c1cnn(-c2ccc(F)cc2)c1	1.53%	–
C=C1C(=O)O[C@@H]2[C@H]1CC(=O)[C@H](C)[C@@](O)(C(=O)/C=C/C)[C@H]2OC(=O)C(C)CC (stereo not given in full)	5.29%	–
CCN1CCN(Cc2ccc(C(=O)Nc3ccc(C)c(Oc4ccc5c(c4)CC(=O)N5)c3)cc2C(F)(F)F)CC1	0.964%	–
COc1ccc(C2(CNC(=O)c3ccc(NC(=O)c4ccco4)cc3)CCOCC2)cc1	5.46%	–
O=C(NC1(c2ccccc2)CC1)c1c(CN2CCC(N3CCCCC3)CC2)c(-c2cccc(C(F)(F)F)c2)nc2cc(Br)ccc12	14.5%	–
